# SW480 rereplic: inducers of DNA re-replication in SW480 colon cancer cells; SW480 DNA re-replication, Hoechst DNA content imaging, 48 h; hit rate 1.8% among 340,000; Potency, µM (titrated, usually from 46.1 µM), for inactives: at the highest dose re-replication activation, most hits filed as activators; note: potency is the fitted concentration of half-maximal effect; % of control where 0% means no effect; nearly all actives have a fitted effect of over 55% in size
#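 Cells (250 per well) received 23 nL compound or DMSO by pin tool and were kept 48 hr at 37 C, 5% CO2. Nuclei were then stained with Hoechst for 40 min and scanned for DNA content.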
# MCF10A rereplic: DNA re-replication induction in MCF 10a cells; MCF 10A DNA re-replication, Hoechst nuclear intensity, 48 h; Potency, µM (top dose mostly 46.1 µM), inactives show at the highest dose activity, positive = re-replication, most hits filed as activators; hit rate 2.9% among 350,000; AID 624296; note: potency is the fitted concentration of half-maximal effect; % of control where 0% means no effect; nearly all actives have a fitted effect of over 50% in size
# IL1B secr inh: inhibitors of inflammasome signaling (IL-1 beta secretion). THP-1 LPS/ATP IL-1B secretion, AlphaLISA, 16 h; stronger effect = lower value. activity change, % at 57.5 µM. hit rate 4.7% among 360,000. AID 743279; in the data active = activity change below about -50%; inconclusive = mostly about -30% to -49%; note: % is set by controls: 0 for no effect and ±100 for the full control effect
#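 THP-1 cells pretreated 1 hr with compounds (up to 57.5 uM final), then stimulated with LPS (250 ng/mL final) plus ATP (1.25 mM final); secreted IL-1B measured by AlphaLISA after 16 hr, decreased signal indicating inhibition.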
# DT40 TDP1 CPT: growth inhibition of DT40 Tdp1-/-;hTDP1 cells with camptothecin (screen for TDP1 inhibitors) | chicken DT40 Tdp1-/-;hTDP1 cells + 20 nM CPT, ATP luminescence, 48 h | Potency, µM (doses to about 46.2 µM), inactives show at the top dose activity change, negative = growth inhibition, usual class: inhibitors | hit rate 12% among 420,000 | AID 686979; note: potency is the fitted concentration of half-maximal effect; % is set by controls: 0 for no effect and ±100 for the full control effect; nearly all actives have a fitted effect of over 55% in size
#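 Chicken DT40 Tdp1-/- cells complemented with human TDP1, 400 cells/well, exposed to compounds plus 20 nM camptothecin for at least 48 h at 37 C; viability read as ATP content by CellTiter-Glo luminescence.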
# BCR signal inh: chronic active BCR signaling inhibition; ABC-DLBCL IkBa-CBG/CBR reporter, luminescence ratio, 4 h; Potency, µM (highest dose often 46.1 µM), inactives show at the highest dose activity change, negative = inhibition, actives largely listed as inhibitors; hit rate 0.05% among 340,000; AID 493014; active = well fitted inhibition curve with a large enough effect in the signal ratio, with a control signal flat, not every such curve was filed as active; inconclusive = small, poorly fitted or top-dose-only effect, or effect the other way, or a change in a side signal; the % refers to the signal ratio;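 note: potency is the fitted concentration of half-maximal effect; plate controls were basal doxycycline-induced cells for no effect and cells given 10 µM MG132 for full effect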
#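 TMD8 human ABC-DLBCL cells with doxycycline-inducible IκBα–green luciferase fusion and unfused red luciferase, in 0.5% FBS medium; compounds up to 46 uM, 4 h at 37C. Green/red luminescence ratio, filter-overlap corrected, fitted to concentration-response curves.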
# DT40 TDP1 no CPT: qHTS for Inhibitors of human tyrosyl-DNA phosphodiesterase 1 (TDP1): qHTS in cells in absence of CPT | DT40 Tdp1-/- hTDP1 cells, no CPT, ATP luminescence, 48 h | Potency, µM (series often up to 46.2 µM), without a hit: at the highest dose activity change, negative = growth inhibition, hits mostly inhibitors | hit rate 15% among 420,000; note: potency is the fitted concentration of half-maximal effect; % is set by controls: 0 for no effect and ±100 for the full control effect; nearly all actives have a fitted effect of over 55% in size
#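 A cellular qHTS used chicken DT40 cells lacking endogenous Tdp1 but carrying stably transfected human TDP1. Compounds were applied without camptothecin, and cell growth kinetics were judged by ATP-dependent luminescence after ≥48 hr.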
# An asterisk follows results filed as active; ? = inconclusive; . = not tested or not shown; [ ] = another dose, or the depositor's remark. Sampled rows, rich in hits. Any-hit rate of the full collection: about 19%. Unless noted, calls come from the whole dose curve; as a rule, active = well fitted curve in the direction sought with a large enough effect; inconclusive = small, poorly fitted or top-dose-only effect, or another doubt; inactive = no such curve, though single readings can be large; an effect the other way counts as inactive or inconclusive.
SMILES,SW480 rereplic,MCF10A rereplic,IL1B secr inh,DT40 TDP1 CPT,BCR signal inh,DT40 TDP1 no CPT
CCn1c(=O)c2cc(C(=O)NCCc3cccc(C)c3)sc2c2ccccc21,.,.,.,-4.3%,.,-14.3%
O=C(O)CSc1nnc(-c2cccc(S(=O)(=O)N3CCOCC3)c2)n1-c1ccc(F)cc1,-1.5%,19.0%,7.8,2.5%,-0.7%,10.7%
COc1ccc(CCNC(=O)c2cc(-c3ccccc3)c(N3CCOCC3)s2)c(OC)c1OC,-3.5%,13.6%,-20.7,8.2µM*,13.4%,23.1µM*
O=[N+]([O-])c1ccc(CC(Cl)c2ccccn2)cc1 (centres undefined),0.9%,1.5%,-50.1*,-8.0%,.,-10.3%
COc1ccc(-c2nn(C)c3sc(C(=O)N4CCN(c5cccc(Cl)c5)CC4)cc23)cc1OC,.,.,.,14.6µM*,.,-72.9%
COc1ccccc1NC(=O)CN1CCCCCC1,-2.6%,10.8%,38.7,9.0%,?,-23.3%
CCn1c(=O)c2ccccc2n(Cc2cccc([N+](=O)[O-])c2)c1=O,-1.9%,6.3%,-50.3*,1.8%,1.1%,?
CCCCN(CC)CCNC(=O)c1cc2c(-c3ccccc3F)nn(C)c2s1,?,25.6%,.,16.4µM*,?,?
Cc1ccc(C(=O)Nc2ncc(Cc3ccc(SC(F)F)cc3)s2)cc1,0.731µM*,?,-0.3,1.16µM*,?,1.3µM*
COc1ccc(Cl)cc1C(=O)NC(=S)Nc1cc(-c2nc3ccccc3[nH]2)ccc1C,3.5%,?,-1.7,?,?,14.6µM*
Cc1cccc(-c2cc(N3CCCN(C)CC3)n3nccc3n2)c1,.,.,-8.7,?,.,?
CCCCOc1cccc(C2/C(=C(\O)c3ccc4c(c3)OCCO4)C(=O)C(=O)N2CCN2CCOCC2)c1 (centres undefined),-0.1%,-1.1%,23.1,?,4.8%,?
Cc1ccc(S(=O)(=O)N[C@H](C(=O)N2CCC(C(=O)N[C@@H](CCC(N)=O)C(=O)O)CC2)C(C)C)cc1,1.7%,-1.2%,-8.8,-4.4%,8.1%,-0.5%
CCCCN(CC)CCCNC(=O)c1cc2c(=O)[nH]c3ccccc3c2s1,5.1%,-1.3%,-73.2*,?,1.1%,23.1µM*
COc1ccccc1NC(=O)CN1CCN(CC(=O)Nc2ccccc2Cl)CC1,-2.0%,2.0%,21.9,25.0%,?,-20.5%
O=S(=O)(c1ccccc1)N1N=C(c2ccc(Br)cc2)CC1c1ccco1 (centres undefined),?,?,?,16.4µM*,11.2%,16.4µM*
COc1ccc(N2C(=O)CC(NNc3ncc(Cl)cc3Cl)C2=O)cc1 (centres undefined),-18.1%,25.3%,17.8,14.6µM*,2.4%,14.6µM*
COc1cccc(-c2sc3ccc(OC)cc3c2-c2ccc(O)cc2)c1,5.7%,9.7%,6.9,?,18.9%,?
COC(=O)c1cc(C)ccc1OCc1ccc([N+](=O)[O-])cc1,4.3%,9.6%,-11.8,7.0%,?,-1.9%
COc1ccccc1C1NC(=O)NC(C)=C1C(=O)OCC1CCCCC1 (centres undefined),.,.,-16.3,-26.3%,.,?
CC1CC(C)CN(CCCNC(=O)c2ccc3c(c2)NC(=O)CS3)C1 (centres undefined),0.0%,1.0%,2.1,4.3%,2.0%,1.7%
COC(=O)[C@H](CCSC)NC(=O)Cn1cnc2c(NCc3ccccc3)ncnc21,-9.4%,-0.7%,83.1,-10.0%,-0.2%,9.0%
COc1ccc(N=C2NC(=O)/C(=C/C=C/c3ccccc3)S2)cc1,-4.4%,?,-6.3,-1.8%,1.1%,?
O=C(O)c1cc(N(Cc2ccccc2O)Cc2cc(O)ccc2O)ccc1O,.,.,.,?,.,20.6µM*
CCOC(=O)C1CCCN(C(=O)COc2ccc(C(=O)c3ccc(F)cc3)cc2)C1 (centres undefined),2.8%,13.6%,9.8,18.4µM*,-8.3%,?
SMILES,SW480 rereplic,MCF10A rereplic,IL1B secr inh,DT40 TDP1 CPT,BCR signal inh,DT40 TDP1 no CPT
O=C(Nc1ccccc1F)c1csc([C@@H]2C[C@H](O)[C@@H](CO)O2)n1,.,.,21.6,-14.4%,.,-2.2%
Cn1c(SCC(=O)NNC(=O)c2ccccc2)nnc1C1CC1,?,-8.5%,6.5,-4.7%,-7.8%,-0.3%
CCOC(=O)[C@]12CCC=C1N(Cc1cccc3ccccc13)C(=O)[C@H](CC(=O)N1CCSCC1)C2,.,.,-11.5,?,.,18.4µM*
Cc1ccc(C(=O)NCCNc2ccc([N+](=O)[O-])cc2C(F)(F)F)cc1,15.2%,15.5%,-5.8,18.4µM*,4.7%,18.4µM*
Cc1noc(C)c1COc1ccccc1C(=O)N1CCN(S(=O)(=O)c2ccc(C(C)C)cc2)CC1,.,.,-17.1,?,.,16.4µM*
CC(=O)O[C@@H]1C(=O)O[C@@H]2[C@H]1OC(=O)[C@@H]2OC(C)=O,.,.,.,20.7%,.,-1.7%
C[C@@H]1CC=C[C@H]2[C@H]1C(=O)N(Cc1ccccc1)[C@H]2c1ccc2ccccc2c1,-14.0%[9.22 µM],?,15.0,?,-7.5%,?
C=CCN1C(=O)C(O)(CC(=O)c2ccc(-n3cccc3)cc2)c2ccccc21 (centres undefined),?,?,4.5,?,1.3%,?
C[C@H](CO)N1C[C@H](C)[C@@H](CN(C)S(C)(=O)=O)Oc2ccc(NS(=O)(=O)c3ccccc3)cc2C1=O,?,?,-12.8,11.7%,-0.6%,-6.2%
CC(C)(C)c1ccc(-c2noc(-c3ccc4c(c3)CCO4)n2)cc1,4.61µM*,?,12.4,0.8%,18.1%,?
CCOC(=O)c1sc(N=NC2=C(O)CC(C)(C)CC2=O)c(C(=O)OCC)c1C,-0.6%,-1.3%,1.7,?,?,14.6µM*
N#CCCN(Cc1ccccc1)C(=O)c1nccnc1C(=O)O,-1.5%,0.2%,19.5,-5.5%,0.7%,16.9%
CCOC(=O)C1CCN(C(=O)Cn2nc(CC)n3cccc3c2=O)CC1,12.8%,0.3%,-1.2,?,1.5%,?
COc1ccc(-c2nc3cc(C)ccn3c2NCC2CCCO2)cc1OC (centres undefined),2.3%,-5.1%,10.1,-3.5%,.,-0.1%
Cc1nn(-c2ccccc2)c(C)c1NC(=O)COC(=O)c1ccccc1,-20.7%,1.1%,16.9,-11.3%,5.8%,12.9%
Cc1noc(-c2ccc(NC(C)c3ccccc3)c([N+](=O)[O-])c2)n1 (centres undefined),.,.,.,16.4µM*,.,23.1µM*
CCN(CC)c1ccc(/C=N/NC(=O)CCC(=O)NCc2ccccc2)c(O)c1,?,?,48.0,5.17µM*,?,5.17µM*
